# Screens (PubChem BioAssay)
# IL-1B inflam inh – inhibitors of inflammasome signaling (IL-1 beta secretion); THP-1 LPS/ATP IL-1B secretion, AlphaLISA, 16 h; stronger effect = lower value; activity change, % at 57.5 µM; hit rate 4.7% among 360,000; AID 743279; in the data active = activity change below about -50%; inconclusive = mostly about -30% to -49%; also: % is scaled to controls: 0 for no effect and ±100 for the full control effect
#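 THP-1 cells pretreated 1 hr with compounds (up to 57.5 uM final), then stimulated with LPS (250 ng/mL final) plus ATP (1.25 mM final); secreted IL-1B measured by AlphaLISA after 16 hr, decreased signal indicating inhibition.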
# TDP1 cell CPT – growth inhibition of DT40 Tdp1-/-;hTDP1 cells with camptothecin (screen for TDP1 inhibitors); Potency, µM (titrated, usually from 46.2 µM), inactives show at the top dose activity change, negative = growth inhibition, most hits filed as inhibitors; chicken DT40 Tdp1-/-;hTDP1 cells + 20 nM CPT, ATP luminescence, 48 h; AID 686979; hit rate 12% among 420,000; also: potency is read from the fitted curve at half-maximal effect; % is scaled to controls: 0 for no effect and ±100 for the full control effect; nearly all actives have a fitted effect of over 55% in size
#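 Chicken DT40 Tdp1-/- cells stably complemented with human TDP1 were seeded at 400 cells/well in medium containing 20 nM camptothecin, exposed to pin-transferred compounds, and grown at 37 °C for at least 48 hr. Viability was read as ATP luminescence.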
# TDP1 block – blocks human tyrosyl-DNA phosphodiesterase 1; Q9NUW8; recombinant TDP1, AlphaScreen DNA substrate cleavage; Potency, µM (highest dose often 130 µM), for inactives: at the highest dose activity change, negative = inhibition, usual class: inhibitors; hit rate 0.28% among 350,000; also: potency is read from the fitted curve at half-maximal effect; % is scaled to controls: 0 for no effect and ±100 for the full control effect; nearly all actives have a fitted effect of over 40% in size
# Target sequence (Q9NUW8 whole entry, looked up): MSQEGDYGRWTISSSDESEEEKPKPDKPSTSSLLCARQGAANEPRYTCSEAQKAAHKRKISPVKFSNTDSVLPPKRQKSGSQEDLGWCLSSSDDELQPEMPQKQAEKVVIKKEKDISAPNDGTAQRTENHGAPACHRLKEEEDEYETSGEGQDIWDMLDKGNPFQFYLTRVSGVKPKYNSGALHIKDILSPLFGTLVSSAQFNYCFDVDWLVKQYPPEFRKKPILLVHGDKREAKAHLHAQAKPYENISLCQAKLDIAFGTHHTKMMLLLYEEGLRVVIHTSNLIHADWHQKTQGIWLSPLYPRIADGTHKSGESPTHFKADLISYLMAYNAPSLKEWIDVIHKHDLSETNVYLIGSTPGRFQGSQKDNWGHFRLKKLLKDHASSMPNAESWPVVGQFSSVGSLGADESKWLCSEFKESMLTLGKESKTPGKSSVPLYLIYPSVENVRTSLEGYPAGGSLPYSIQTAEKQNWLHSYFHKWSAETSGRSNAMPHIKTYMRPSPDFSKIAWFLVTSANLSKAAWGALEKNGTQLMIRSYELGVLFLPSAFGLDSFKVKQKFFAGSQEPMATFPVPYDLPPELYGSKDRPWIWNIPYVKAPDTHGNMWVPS
#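 AlphaScreen read-out: signal falls as enzyme removes the 3' tyrosine-FITC from a 5'-biotinylated DNA oligo (15 nM, 5 min, RT). Enzyme was E. coli-made recombinant Tdp1 at 1 nM, exposed to compound for 15 min beforehand; beads 10 ug/ml, 10 min.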
# HepG2 tox – counter-screen for TGF-b inhibitors: cytotoxicity in HepG2 cells; HepG2 CAGA-GFP viability, ATP luminescence, 18 h; Potency, µM (top dose mostly 46.1 µM), inactives show at the highest dose activity change, negative = cytotoxicity, usual class: cytotoxic; hit rate 0.76% among 410,000; also: potency is read from the fitted curve at half-maximal effect
#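 HepG2 CAGA-GFP cells (1000/well, DMEM with 1% FBS) received compound, then TGF-beta at 500 pg/mL final, and were incubated 18 hours at 37 degrees C. Viability was read by CellTiter-Glo luminescence. Media-only wells were set as complete cell-killing and DMSO as no toxicity.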
# TGFb SMAD3 inh – inhibitors of TGF-b signaling. HepG2 CAGA-GFP TGF-b/SMAD3 reporter, GFP fluorescence, 18 h; TGF-beta stimulated, 500 pg/mL final. hit rate 1.2% among 410,000. Potency, µM (top dose mostly 46.1 µM), without a hit: top-dose activity, negative = inhibition, hits mostly inhibitors; also: potency is read from the fitted curve at half-maximal effect; % is scaled to controls: 0 for no effect and ±100 for the full control effect; nearly all actives have a fitted effect of over 65% in size
#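 Inhibition of TGF-beta-driven CAGA-GFP reporter expression in HEPG2 cells is measured by cellular GFP fluorescence after 18 h stimulation with 500 pg/mL recombinant TGF-beta in 1% FBS medium at 37 degrees C.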
# DT40 TDP1 no CPT – qHTS for Inhibitors of human tyrosyl-DNA phosphodiesterase 1 (TDP1): qHTS in cells in absence of CPT; DT40 Tdp1-/- hTDP1 cells, no CPT, ATP luminescence, 48 h; Potency, µM (top dose mostly 46.2 µM), without a hit: at the top dose activity change, negative = growth inhibition, usual class: inhibitors; hit rate 15% among 420,000; also: potency is read from the fitted curve at half-maximal effect; % is scaled to controls: 0 for no effect and ±100 for the full control effect; nearly all actives have a fitted effect of over 55% in size
#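 Growth kinetics read by CellTiter-Glo luminescence after ≥48 hr at 37 °C. Cells: DT40 Tdp1-/- stably carrying human TDP1, 400 per well, compound exposure in the absence of CPT (DMSO vehicle).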
# An asterisk follows results filed as active; u = inconclusive; x = no result shown; [ ] = remark or other dose. Hits are enriched below; roughly 18% of the tested compounds scored in any of these assays. Unless noted, calls follow the shape of the dose curve; as a rule, active = well fitted curve in the direction sought with a large enough effect; inconclusive = small, poorly fitted or top-dose-only effect, or another doubt; inactive = no such curve, though single readings can be large; an effect the other way counts as inactive or inconclusive.
SMILES,IL-1B inflam inh,TDP1 cell CPT,TDP1 block,HepG2 tox,TGFb SMAD3 inh,DT40 TDP1 no CPT
COc1ccccc1C(=O)NC1CCN(C(=S)NCCc2ccccc2)CC1,-77.2*,-4.0%,6.2%,-16.2%,-30.8%,-27.8%
COc1cccc(/C=N/NC(=O)c2cccc3ccccc23)c1OC,22.1,u,x,-31.8%,1.2%,u
C[C@]12CC[C@H](O)CC1=CCC1C2CC[C@@]2(C)C1CC[C@@H]2NC(=O)[C@@H](N)Cc1ccccc1 (some centres not stated),-96.4*,u,2.1%,-83.9%,u,20.6µM*
COc1ccc2[nH]c(C)c(C(=O)CN3CCOCC3)c2c1,-8.1,12.0%,4.8%,-20.3%,19.2%,0.1%
COc1cccc(C(=O)Oc2ccccc2/C=C\C(=O)c2cc3ccccc3o2)c1,-94.7*,6.51µM*,-7.9%,-59.6%,u,4.61µM*
CCC(C)C(NC(=O)OC(C)(C)C)C(=O)NC1COC2CC(n3ccc(=O)[nH]c3=O)OC12 (configuration not stated),x,x,6.2%,1.5%,10.3%,x
CCOC(=O)[C@@H]1[C@H]2COc3ccccc3[C@@H]2N2C(=O)N(c3cccc(Cl)c3)C(=O)[C@@]12C,-8.0,u,x,-12.1%,-10.2%,16.4µM*
Cc1cc(C)n2c(NC3CCCC3)c(-c3cc4ccccc4o3)nc2n1,15.3,u,x,x,x,u
Cc1ccc(CNC(=O)Cn2c(=O)cc(C(F)(F)F)c3c(C)nn(C)c32)cc1,x,-23.3%,7.1%,7.8%,-4.2%,-1.0%
CC(NC(=O)c1cc(COc2c(F)cccc2F)on1)c1cnn(-c2ccccc2)c1 (configuration not stated),u,u,2.5%,-6.5%,u,-38.7%
Oc1c(Br)cc(Br)cc1CNc1cccc2cccnc12,0.0,16.4µM*,7.1%,-63.1%,u,u
COc1ccc(Cc2c(-c3ccc(Cl)cc3)nc3c(C)cc(Br)cn23)c(C)c1,54.0,23.1µM*,x,-20.1%,-18.9%,20.6µM*
COc1ccc(C2CC(c3cccc(Br)c3)=NN2c2ccc(S(N)(=O)=O)cc2)cc1 (configuration not stated),0.0,25.9µM*,-8.8%[56.1 µM],-116.6%,u,u
CCCCCCSc1cccc(-c2nc3ccc(Cl)cn3c2NCCCC)c1,2.8,16.4µM*,x,-15.6%,-17.3%,13µM*
COc1ccc(CN(C)C[C@@H]2OCCCC[C@H](C)Oc3ccc(NC(=O)Cc4ccccc4)cc3C(=O)N([C@@H](C)CO)C[C@@H]2C)cc1,-7.3,8.2%,x,8.5%,4.0%,23.1µM*
N#CCNC1CC(=O)N(c2ccc(F)cc2)C1=O (configuration not stated),-15.3,4.61µM*,x,-0.7%,2.4%,u
CC(=O)Nc1ccc(S(=O)(=O)Nc2ccc3c(c2)OCCO3)cc1Cl,17.4,u,-1.3%,-27.0%,-17.4%,7.31µM*
COC(=O)c1c(NC(=O)Cc2ccc(OC)c(S(=O)(=O)N3CCOCC3)c2)sc(C)c1C,-22.0,u,7.1%,0.9%,0.0%,u
C=CCn1c(COc2ccccc2F)nnc1SCC(=O)c1c[nH]c2ccccc12,-3.3,25.9µM*,5.4%,4.2%,0.0%,23.1µM*
COc1cc(-c2nc(Cn3nnc(C(=O)Nc4ccccc4)c3C)c(C)o2)cc(OC)c1OC,x,u,5.5%,-42.3%,0.4%,25.9µM*
CC(=O)Nc1cncc(-c2cccc(C(=O)N3CCOCC3)c2)n1,-2.9,-36.8%,x,-41.7%,-17.1%,6.51µM*
CCOc1ccc(C(=O)NCCc2sc(-c3ccc(F)cc3)nc2C)cc1,x,u,3.8%,-22.7%,-8.7%,u
Cc1cccc(C)c1NC(=O)C(c1ccccc1)N1CCN(C)CC1 (configuration not stated),-13.4,-1.2%,x,x,x,-24.1%
CCCN(CC(=O)Nc1ccccc1C)C(=O)CSc1ccccc1C,-12.7,-3.4%,-0.1%,-1.4%,4.2%,-9.1%
CCC(COC)NC(=O)c1cnn(-c2ncc3c(n2)-c2ccccc2CC3)c1C (configuration not stated),x,-3.4%[9.04 µM],x,x,x,u
SMILES,IL-1B inflam inh,TDP1 cell CPT,TDP1 block,HepG2 tox,TGFb SMAD3 inh,DT40 TDP1 no CPT
COc1cc(C[C@H]2C(=O)OC[C@@H]2Cc2ccc(OC)c(OC)c2)ccc1O,x,2.37µM*,11.9%[56.1 µM],x,x,1.68µM*
COc1ccc(OC)c(N2CC(O)=C(c3nc4ccccc4s3)C2=N)c1,-27.8,u,11.8%,-18.9%,-1.0%,u
CCOC(=O)Nc1cc(N)ncn1,19.1,2.6%,x,5.2%,6.8%,-8.3%
CC(=O)Nc1c(I)c(C(=O)O)c(I)c(N(C)C(C)=O)c1I,x,10.3%,x,x,x,0.0%
Nc1ncnc2c1ncn2[C@@H]1O[C@H](C(=O)N[C@H]2c3ccccc3C[C@H]2OC=O)[C@@H](O)[C@H]1O,36.4,-8.5%,x,-3.5%,-0.9%,-2.1%
Cc1nn(Cc2ccc(Cl)cc2Cl)c(C)c1NC(=O)C1C2CCC(O2)C1C(=O)O (configuration not stated),-7.7,u,-7.4%[56.1 µM],-14.3%,5.5%,14.6µM*
CCN(CC)S(=O)(=O)c1ccc2nc(NC(=O)c3cccnc3)sc2c1,x,20.6µM*,2.7%,-11.3%,-25.7%,u
COc1ccc(CN(C)CC2CCCN(CCc3ccc(Cl)cc3)C2)cc1OC (configuration not stated),-86.3*,u,x,-29.9%,-6.3%,u
O=C(CN1CCN(C(=O)c2ccco2)CC1)Nc1ccccc1-c1ccccc1,12.7,25.9µM*,5.2%,-33.9%,-5.7%,u
Cc1cccc(CNC(=O)c2ccc(Cn3c(SCc4ccccc4)nc4cccnc43)cc2)c1,x,u,9.9%,-24.8%,-23.1%,16.4µM*
CCc1cccc(NS(=O)(=O)c2ccc3c(c2)N(C)CCO3)c1,0.0,13µM*,7.8%,-14.1%,u,u
Cc1ccc(Nc2cc(C(=O)NCCCN3CCOCC3)c3ccccc3n2)cc1C,4.9,u,1.4%,-19.5%,-29.5%,u
COc1cc(NC(=O)c2ccc(-c3cccc(F)c3)o2)ccc1NC(=O)c1ccccc1Cl,-24.6,18.4µM*,2.3%,-2.8%,-8.4%,18.4µM*
O=C1C2CCCN2C(=O)N1CCN1CCN(c2cccc(C(F)(F)F)c2)CC1 (configuration not stated),56.4,-3.8%,x,-1.9%,-14.7%,8.2µM*
Cc1ccc(C(=O)CSc2nn3c(=O)c(C(C)(C)C)nnc3s2)cc1,-28.0,u,4.9%,1.8%,u,18.4µM*
CCCOc1ccc(-c2c(C(=O)N/N=C/c3ccc(OCC)cc3)nnn2-c2nonc2N)cc1,22.7,-2.9%,4.2%,-25.2%,-10.7%,-14.2%
Clc1ccc2nc(C3CCCCC3)c(CC3CCCCC3)n2c1,42.0,-22.8%,x,6.4%,9.8%,u
CCc1cc2c(NCc3ccco3)ncnc2s1,-19.0,18.4µM*,0.0%,2.1%,13.0%,13µM*
